Results: PubChem BioAssay (NCATS)
Inconclusive results are not listed. The source made the active and inactive calls. Unless noted, calls come from the whole dose curve; as a rule, active = well fitted curve in the direction sought with a large enough effect; inconclusive = small, poorly fitted or top-dose-only effect, or another doubt; inactive = no such curve, though single readings can be large; an effect the other way counts as inactive or inconclusive.

Key:
[1] = Primary qHTS for inhibitors of La Crosse Virus (LACV) - induced cell death in SH-SY5Y cells (AID 1508616);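 note: top concentration of the series differs between compounds; 0% = infected DMSO wells and 100% = uninfected DMSO wells; higher means more rescue of cells from virus-induced death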
Procedure, shortened: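 Cytopathicity rescue screen: compounds pinned onto SH-SY5Y cells, which are then infected with LACV (MOI 0.01) and held 6 days at 37C. Percent activity is scaled between infected DMSO control and uninfected DMSO control.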

[2] = target: Calcium and integrin-binding protein 1 (Homo sapiens) (UniProt Q99828); test: Validation qHTS for Identification of Calcium Integrin Binding protein 1 (CIB1) Competitor (AID 1508618); note: % is set by controls: 0 for no effect and ±100 for the full control effect
Procedure, shortened: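 Fluorescence polarization with 1 uM CIB1-GST and 100 nM FITC-alphaIIb peptide in HEPES pH 7.4, NaCl, 5 mM CaCl2, Tween20. Compounds at up to 114 uM final, preincubated with protein 15 min; read after 15 min more at RT.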

[3] = target: Calcium and integrin-binding protein 1 (Homo sapiens) (UniProt Q99828); test: Primary qHTS for Identification of Calcium Integrin Binding Protein 1 (CIB1) Competitor (AID 1508620);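 note: GST tagged CIB1 binding a fluorescein labelled alphaIIb integrin peptide tracer; top concentration of the series differs between compounds; % is set by controls: 0 for no effect and ±100 for the full control effect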
Procedure, shortened: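 CIB1-GST (1 uM final) and compound incubated 15 min at room temperature before adding FITC-alphaIIb peptide tracer (100 nM final). Competition for binding read by fluorescence polarization (ex 480, em 540) after another 15 min at room temperature.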

[4] = A High-Content qHTS Against Drug Library for the Identification of Small Molecules that Inhibit DYT1 Early Onset Primary Dystonia-Associated Cell Pathology (AID 1645839; calls by dose curve; note: potency is the fitted concentration of half-maximal effect; for % pathology change, negative = correction: series mostly up to about 46 µM)
Procedure, shortened: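 High-content imaging quantified EGFP-TorsinA mislocalization in HEK293-derived cells inducibly expressing DYT1 mutant torsinA, after 48 h exposure to compound given together with tetracycline induction. Cell count served as a toxicity channel alongside %pathology.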

[5] = target: Cytochrome P450 2D6 (Homo sapiens) (UniProt P10635); test: Cytochrome P450 family 2 subfamily D member 6 (CYP2D6) small molecule antagonists: luciferase biochemical (cell-free) qHTS assay (AID 1645840; active = well fitted curve in the direction sought with a large enough effect in the repeat runs; an effect the other way counts as inactive or inconclusive; note: nearly all actives have a fitted effect of over 55% in size; note: potency is the fitted concentration of half-maximal effect; for activity change, negative = inhibition: series mostly up to about 57 µM; % is set by controls: 0 for no effect and ±100 for the full control effect)
Procedure, shortened: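 P450-Glo CYP2D6 system: proluciferin substrate converted by enzyme to luciferin, read by luminescence proportional to activity. Enzyme-substrate mix with compound 10 min at room temperature, then NADPH regeneration 1 h before detection reagent.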

[6] = target: Cytochrome P450 2C9 (Homo sapiens) (UniProt P11712); test: Cytochrome P450 family 2 subfamily C member 9 (CYP2C9) small molecule antagonists: luciferase biochemical (cell-free) qHTS assay (AID 1645842; active = well fitted curve in the direction sought with a large enough effect in the repeat runs; an effect the other way counts as inactive or inconclusive; note: nearly all actives have a fitted effect of over 55% in size; note: potency is the fitted concentration of half-maximal effect)
Procedure, shortened: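 P450-Glo CYP2C9 system: proluciferin substrate with enzyme in mix containing 0.4% BSA, 10 min at room temperature, then NADPH regeneration solution added and incubated 1 h at 37C. Detection reagent stopped reaction; luminescence read after 20 min as RLU.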

[7] = target: Papain (Carica papaya) (UniProt P00784); test: Primary qHTS assay for inhibitors of the protease papain (AID 1645873);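 note: papain turnover of Z-FR-AMC read as the AMC fluorescence gain over 10 min; series mostly up to about 50 µM; % is set by controls: 0 for no effect and ±100 for the full control effect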
[8] = Primary qHTS for inhibitors of nuclear receptor binding SET domain protein 2 (NSD2) in an isogenic RCH-ACV NSD2 p.E1099K mutant (9B) (AID 1645876); note: nearly all actives have a fitted effect of over 70% in size
[9] = Primary qHTS for inhibitors of nuclear receptor binding SET domain protein 2 (NSD2) in an RCH-ACV wild type WT cells (2C) (AID 1645877); note: nearly all actives have a fitted effect of over 70% in size
[10] = target: Rap guanine nucleotide exchange factor 3 (Homo sapiens) (UniProt O95398); test: Confirmatory qHTS for antagonist of cAMP-regulated guanine nucleotide exchange factor 3 (EPAC1) (AID 1645880);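 note: plate controls were DMSO only for no effect and full effect of the ATA control for full effect; nearly all actives have a fitted effect of over 55% in size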
Procedure, shortened: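 Released BODIPY-GDP fluoresces less than Rap1-bound BODIPY-GDP; the signal is followed at 480/540 nm at 5-min intervals over 30 min, after 5 min at room temperature. Reactions contain 100 nM EPAC1, 250 nM RAP1B-BODIPY-GDP and 50 uM GDP; results are normalized to ATA and DMSO.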

[11] = target: Rap guanine nucleotide exchange factor 3 (Homo sapiens) (UniProt O95398); test: Confirmatory qHTS for agonist of cAMP-regulated guanine nucleotide exchange factor 3 (EPAC1) (AID 1645881);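 note: EPAC1 catalysed release of BODIPY-GDP from Rap1B seen as fluorescence loss; 100% = effect of cAMP agonist control; nearly all actives have a fitted effect of over 75% in size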
[12] = target: Rap guanine nucleotide exchange factor 4 (Homo sapiens) (UniProt Q8WZA2); test: Confirmatory qHTS for agonist of cAMP-regulated guanine nucleotide exchange factor 4 (EPAC2) (AID 1645884);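 note: nucleotide exchange releases bodipy-GDP from Rap1 and this lowers its fluorescence; % is set by controls: 0 for no effect and ±100 for the full control effect; nearly all actives have a fitted effect of over 65% in size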
[13] = target: Rap guanine nucleotide exchange factor 4 (Homo sapiens) (UniProt Q8WZA2); test: Confirmatory qHTS for antagonist of cAMP-regulated guanine nucleotide exchange factor 4 (EPAC2) (AID 1645885); note: nearly all actives have a fitted effect of over 25% in size; note: potency is the fitted concentration of half-maximal effect
[14] = target: Rap guanine nucleotide exchange factor 3 (Homo sapiens) (UniProt O95398); test: Counterscreen qHTS for antagonist of cAMP-regulated guanine nucleotide exchange factor 3 (EPAC1) (AID 1645888); note: % of control where 0% means no effect
Procedure, shortened: (§1)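 Rap1B-BODIPY-GDP 250 nM + GDP 50 uM; cpds 7-pt, final 9.74 nM–152 uM (activator mode) or from 7.32 nM upwards (inhibitor mode); RT; FI 480/540 nm at 5 and 30 min, then ± cAMP, reread.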

[15] = target: Rap guanine nucleotide exchange factor 3 (Homo sapiens) (UniProt O95398); test: Counterscreen qHTS for agonist of cAMP-regulated guanine nucleotide exchange factor 3 (EPAC1) (AID 1645889); note: % of control where 0% means no effect; nearly all actives have a fitted effect of over 40% in size
Procedure, shortened: as §1

Rap guanine nucleotide exchange factor 3 (Homo sapiens), sequence (O95398 whole entry, looked up): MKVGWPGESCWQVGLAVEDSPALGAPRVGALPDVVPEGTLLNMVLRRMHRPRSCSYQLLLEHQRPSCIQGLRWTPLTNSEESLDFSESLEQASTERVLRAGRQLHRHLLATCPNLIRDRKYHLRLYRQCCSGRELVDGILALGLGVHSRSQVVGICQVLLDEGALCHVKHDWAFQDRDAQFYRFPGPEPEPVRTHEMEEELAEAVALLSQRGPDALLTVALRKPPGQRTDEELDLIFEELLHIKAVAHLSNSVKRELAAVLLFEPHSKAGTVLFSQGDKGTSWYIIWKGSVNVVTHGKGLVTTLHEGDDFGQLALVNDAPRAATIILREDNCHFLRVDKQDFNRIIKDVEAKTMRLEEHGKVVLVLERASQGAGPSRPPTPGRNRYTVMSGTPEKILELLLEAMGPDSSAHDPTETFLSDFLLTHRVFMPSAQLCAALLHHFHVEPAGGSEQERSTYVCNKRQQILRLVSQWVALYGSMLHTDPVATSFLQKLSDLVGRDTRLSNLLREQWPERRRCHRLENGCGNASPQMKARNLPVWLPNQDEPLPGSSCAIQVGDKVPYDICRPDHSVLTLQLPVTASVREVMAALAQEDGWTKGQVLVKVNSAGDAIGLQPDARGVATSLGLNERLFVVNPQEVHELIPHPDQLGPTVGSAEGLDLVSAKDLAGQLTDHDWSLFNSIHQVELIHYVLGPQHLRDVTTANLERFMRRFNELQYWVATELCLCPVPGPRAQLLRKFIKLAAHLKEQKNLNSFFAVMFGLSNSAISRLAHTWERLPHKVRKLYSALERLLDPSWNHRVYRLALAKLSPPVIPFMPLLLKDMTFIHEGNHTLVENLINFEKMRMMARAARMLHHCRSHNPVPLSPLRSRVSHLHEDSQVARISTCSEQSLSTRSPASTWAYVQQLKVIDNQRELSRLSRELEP
Cytochrome P450 2C9 (Homo sapiens), sequence (P11712 whole entry, looked up): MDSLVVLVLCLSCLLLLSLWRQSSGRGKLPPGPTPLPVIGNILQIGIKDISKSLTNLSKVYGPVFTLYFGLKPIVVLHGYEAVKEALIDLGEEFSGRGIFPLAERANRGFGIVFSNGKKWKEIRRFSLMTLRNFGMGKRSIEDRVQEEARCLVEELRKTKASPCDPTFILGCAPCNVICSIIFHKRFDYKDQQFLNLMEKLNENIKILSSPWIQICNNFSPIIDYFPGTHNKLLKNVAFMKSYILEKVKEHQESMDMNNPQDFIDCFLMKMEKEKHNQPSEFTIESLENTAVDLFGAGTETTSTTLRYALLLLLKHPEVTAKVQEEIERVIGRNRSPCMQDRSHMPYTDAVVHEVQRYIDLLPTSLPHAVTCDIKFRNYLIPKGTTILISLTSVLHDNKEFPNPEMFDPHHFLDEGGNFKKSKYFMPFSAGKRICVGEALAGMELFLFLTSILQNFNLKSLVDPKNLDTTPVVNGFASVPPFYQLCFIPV
Papain (Carica papaya), sequence (P00784 whole entry, looked up, the tested form may be a part): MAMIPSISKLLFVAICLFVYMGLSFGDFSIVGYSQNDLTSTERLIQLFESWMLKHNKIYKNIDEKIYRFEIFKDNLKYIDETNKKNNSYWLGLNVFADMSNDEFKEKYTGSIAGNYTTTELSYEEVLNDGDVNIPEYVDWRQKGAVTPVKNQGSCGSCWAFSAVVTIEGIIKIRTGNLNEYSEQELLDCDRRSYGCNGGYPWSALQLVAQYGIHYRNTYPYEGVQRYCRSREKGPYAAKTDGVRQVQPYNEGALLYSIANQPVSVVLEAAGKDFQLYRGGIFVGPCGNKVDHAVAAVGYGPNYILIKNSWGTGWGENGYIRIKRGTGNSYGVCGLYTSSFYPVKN
Cytochrome P450 2D6 (Homo sapiens), sequence (P10635 whole entry, looked up): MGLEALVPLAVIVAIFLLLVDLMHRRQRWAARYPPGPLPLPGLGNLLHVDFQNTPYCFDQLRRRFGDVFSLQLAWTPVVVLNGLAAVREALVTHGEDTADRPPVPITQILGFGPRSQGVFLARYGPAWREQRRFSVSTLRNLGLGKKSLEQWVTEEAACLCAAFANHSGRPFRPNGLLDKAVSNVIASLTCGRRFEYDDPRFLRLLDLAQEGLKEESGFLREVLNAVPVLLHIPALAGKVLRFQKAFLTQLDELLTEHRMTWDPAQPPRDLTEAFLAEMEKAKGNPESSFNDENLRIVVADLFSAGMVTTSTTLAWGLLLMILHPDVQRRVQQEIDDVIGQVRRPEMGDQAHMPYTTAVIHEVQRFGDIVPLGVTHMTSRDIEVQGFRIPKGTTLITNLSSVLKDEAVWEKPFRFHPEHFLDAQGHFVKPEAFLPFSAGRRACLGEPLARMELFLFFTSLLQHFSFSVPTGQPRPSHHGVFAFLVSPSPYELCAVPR
Rap guanine nucleotide exchange factor 4 (Homo sapiens), sequence (Q8WZA2 whole entry, looked up): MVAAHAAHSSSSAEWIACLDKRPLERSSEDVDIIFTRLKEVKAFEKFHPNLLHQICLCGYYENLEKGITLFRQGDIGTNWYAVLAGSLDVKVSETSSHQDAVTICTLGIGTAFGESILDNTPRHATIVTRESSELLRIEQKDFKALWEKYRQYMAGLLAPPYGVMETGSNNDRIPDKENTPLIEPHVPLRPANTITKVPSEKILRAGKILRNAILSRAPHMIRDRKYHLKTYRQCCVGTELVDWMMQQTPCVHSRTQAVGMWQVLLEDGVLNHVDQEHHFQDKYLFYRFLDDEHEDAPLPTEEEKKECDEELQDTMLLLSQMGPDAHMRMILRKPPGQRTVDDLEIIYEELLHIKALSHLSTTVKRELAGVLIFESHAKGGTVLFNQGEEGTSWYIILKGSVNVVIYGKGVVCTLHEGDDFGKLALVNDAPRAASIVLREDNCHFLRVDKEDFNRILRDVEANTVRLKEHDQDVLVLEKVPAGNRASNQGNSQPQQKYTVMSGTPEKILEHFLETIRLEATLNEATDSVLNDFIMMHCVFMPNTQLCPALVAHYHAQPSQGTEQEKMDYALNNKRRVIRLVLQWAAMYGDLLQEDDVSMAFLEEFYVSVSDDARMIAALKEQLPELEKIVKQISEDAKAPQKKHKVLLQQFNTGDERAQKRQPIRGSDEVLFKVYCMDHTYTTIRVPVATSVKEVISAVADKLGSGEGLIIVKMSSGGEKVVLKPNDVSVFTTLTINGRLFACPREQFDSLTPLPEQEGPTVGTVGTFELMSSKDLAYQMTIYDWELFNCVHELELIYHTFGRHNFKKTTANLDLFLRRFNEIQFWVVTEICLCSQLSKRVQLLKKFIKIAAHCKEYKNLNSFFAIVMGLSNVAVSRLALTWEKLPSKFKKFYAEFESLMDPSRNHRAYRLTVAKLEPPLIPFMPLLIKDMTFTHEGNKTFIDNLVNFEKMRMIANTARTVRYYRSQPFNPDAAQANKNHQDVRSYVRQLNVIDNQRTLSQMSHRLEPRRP
Calcium and integrin-binding protein 1 (Homo sapiens), sequence (Q99828 whole entry, looked up): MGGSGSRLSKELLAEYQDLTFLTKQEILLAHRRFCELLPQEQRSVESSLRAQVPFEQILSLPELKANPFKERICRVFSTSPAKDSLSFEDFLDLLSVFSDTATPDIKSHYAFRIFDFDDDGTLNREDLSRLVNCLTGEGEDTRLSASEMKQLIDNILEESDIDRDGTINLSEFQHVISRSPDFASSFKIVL

O=C(O)CN(CCOCCOCCN(CC(=O)O)CC(=O)O)CC(=O)O
inactive: Potency [1] | outcome [2] | activity change, negative = inhibition [3] 0.103% [at 1.07 µM] | % pathology change, negative = correction [4] 13.7% [at 0.369 µM] | activity change, negative = inhibition [5] 2.42% [at 0.91 µM] | activity change, negative = inhibition [6] 9.82% [at 0.91 µM] | Potency [7] | activity change, negative = viability loss [8] 5.34% [at 0.588 µM] | activity change, negative = cell killing [9] -1.31% [at 0.588 µM]

CCCN(CCC)CCc1cccc2c1CC(=O)N2
active: Potency [5] 2.75 µM
inactive: Potency [1] | outcome [2] | Potency [3] | Potency [4] | Potency [6] | Potency [7] | Potency [8]

CCN(CC)CC(=O)Nc1c(C)cccc1C
inactive: Potency [1] | outcome [2] | Potency [3] | Potency [4] | Potency [7] | Potency [8] | Potency [9]

CCN(CC)CCNC(=O)c1cc(S(C)(=O)=O)ccc1OC
inactive: Potency [1] | outcome [2] | Potency [3] | Potency [4] | Potency [6] | Potency [7] | Potency [8] | Potency [9]

O=C(O)CCCCCCCC(=O)O
inactive: Potency [1] | outcome [2] | Potency [3] | Potency [4] | Potency [5] | Potency [6] | Potency [7] | Potency [8] | Potency [9]

NC(=O)N1c2ccccc2C=Cc2ccccc21
inactive: Potency [1] | outcome [2] | Potency [3] | Potency [4] | Potency [5] | Potency [6] | Potency [7] | Potency [8] | Potency [9]

C#CCN(C)CCCOc1ccc(Cl)cc1Cl
inactive: Potency [1] | outcome [2] | Potency [3] | Potency [4] | Potency [7] | Potency [8] | Potency [9]
active: Potency [5] 1.55 µM | Potency [6] 30.9 µM

Cc1cccc(C)c1NC(=O)C(C)N (configuration not stated)
inactive: Potency [1] | outcome [2] | Potency [3] | Potency [4] | Potency [5] | Potency [6] | Potency [7] | outcome [10] | Potency [11] | Potency [12] | Potency [13]

NC(N)=NC(=O)Cc1c(Cl)cccc1Cl
inactive: Potency [1] | outcome [2] | Potency [3] | Potency [4] | Potency [6] | Potency [7]

CN(C)C(=O)Oc1ccc[n+](C)c1
inactive: Potency [1] | outcome [2] | Potency [3] | Potency [4] | Potency [5] | Potency [6] | Potency [7] | Potency [8] | Potency [9]

CCc1c(C)[nH]c2c1C(=O)C(CN1CCOCC1)CC2 (configuration not stated)
inactive: Potency [1] | outcome [2] | Potency [3] | Potency [4] | Potency [7]

COC(=O)C1=C(C)NC(C)=C(C(=O)OC(C)(C)CN(C)CCC(c2ccccc2)c2ccccc2)C1c1cccc([N+](=O)[O-])c1 (configuration not stated)
inactive: Potency [1] | outcome [2] | Potency [3] | Potency [7]
active: Potency [4] 10 µM | Potency [5] 2.75 µM | Potency [6] 1.95 µM

CCn1nc(C(=O)O)c(=O)c2cc3c(cc21)OCO3
inactive: Potency [1] | outcome [2] | Potency [3] | Potency [4] | Potency [7] | Potency [8]

CC[N+](C)(C)c1cccc(O)c1
inactive: Potency [1] | outcome [2] | Potency [3] | Potency [4] | Potency [5] | Potency [6] | Potency [7] | Potency [8]

Fc1ccc(C(c2ccc(F)cc2)N2CCN(C/C=C/c3ccccc3)CC2)cc1
inactive: Potency [1] | outcome [2] | Potency [3] | Potency [7]
active: Potency [4] 12.6 µM | Potency [6] 7.76 µM

Brc1c(NC2=NCCN2)ccc2nccnc12
active: Potency [5] 21.9 µM
inactive: Potency [1] | outcome [2] | Potency [3] | Potency [4] | Potency [6] | Potency [7] | Potency [8] | Potency [9]

Cc1ccc(/C(=C\CN2CCCC2)c2ccccn2)cc1
inactive: Potency [1] | outcome [2] | Potency [3] | Potency [4] | Potency [6] | Potency [7] | Potency [8]

CCCNC(C)C(=O)Nc1ccccc1C (configuration not stated)
inactive: Potency [1] | outcome [2] | Potency [3] | Potency [4] | Potency [6] | Potency [7] | Potency [8] | Potency [9]

CCn1ccnc1CC1COc2ccccc2O1 (configuration not stated)
inactive: Potency [1] | outcome [2] | Potency [3] | Potency [4] | Potency [6] | Potency [7] | Potency [8] | Potency [9] | outcome [10] | Potency [11] | Potency [12]
active: Potency [5] 1.74 µM | Potency [13] 11.1 µM

CN/C(=C\[N+](=O)[O-])NCCSCc1ccc(CN(C)C)o1
inactive: Potency [1] | outcome [2] | Potency [3] | Potency [4] | Potency [6] | Potency [8] | Potency [9]
active: Potency [5] 15.5 µM

CN1C(=O)CC[C@H]1c1cccnc1
inactive: Potency [1] | outcome [2] | Potency [3] | Potency [4] | Potency [5] | Potency [6] | Potency [7] | Potency [8] | Potency [9]

CCN1CCC[C@H]1CNC(=O)c1c(O)c(Cl)cc(Cl)c1OC
inactive: Potency [1] | outcome [2] | Potency [3] | Potency [4] | Potency [6] | Potency [7] | Potency [8]

COc1cc(Cc2cnc(N)nc2N)cc(OC)c1OC
inactive: Potency [1] | outcome [2] | Potency [3] | Potency [4] | Potency [5] | Potency [6] | outcome [10] | Potency [11] | Potency [12] | Potency [13] | outcome [14] | outcome [15]

CC(=O)OCC1=C(C(=O)O)N2C(=O)[C@@H](NC(=O)Cc3cccs3)[C@H]2SC1
inactive: Potency [1] | outcome [2] | Potency [3] | Potency [4] | Potency [5] | Potency [6] | Potency [7] | Potency [8]

NC(Cc1ccc(Cl)cc1)C(=O)O (configuration not stated)
inactive: Potency [1] | outcome [2] | activity change, negative = inhibition [3] -1.79% [at 1.07 µM] | % pathology change, negative = correction [4] -28% [at 0.369 µM] | activity change, negative = inhibition [5] 5.71% [at 0.91 µM] | activity change, negative = inhibition [6] 10.6% [at 0.91 µM] | Potency [7] | outcome [8] inactive [at 0.588 µM] | activity change, negative = cell killing [9] 2.13% [at 0.588 µM]
